Screens from PubChem BioAssay.
A selection: hits, their analogues and other compounds. The true share with any hit is near 7.4%.
SNCA expr inh = inhibitors of alpha-synuclein (SNCA) gene expression. HEK-293 SNCA-luciferase knock-in, luminescence, 24 h. Potency, µM (series often up to 57.2 µM), without a hit: at the highest dose activity change, negative = inhibition, actives largely listed as inhibitors. 140,000 tested, 0.17% active. AID 1671194;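 also: plate controls were DMSO cells for no effect and cell-free wells for full effect; nearly all actives have a fitted effect of over 45% in size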
HEK293 viab = reduces viability of HEK-293 SNCA reporter cells. HEK-293-SNCA-luc viability, GF-AFC fluorescence, 24 h. AID 1671193. 150,000 tested, 0.12% active. Potency, µM (titrated, usually from 57.1 µM), without a hit: top-dose activity change, negative = cytotoxicity, most hits filed as cytotoxic;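 also: 0% = DMSO-treated cells and -100% = medium-only wells without cells; nearly all actives have a fitted effect of over 30% in size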
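HEK-293-SNCA-luc cells (1500/well) plated 24 h, then exposed 24 h to a dilution series; GF-AFC added 30 min at 37C, fluorescence 405/540 nm; normalised to medium-only and DMSO wells, Hill fit.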
FLuc inh-1 = inhibitors of firefly (Photinus pyralis) luciferase; P08659; purified P. pyralis luciferase, luminescence, biochemical; Potency, µM (titrated, usually from 115 µM), usual class: inhibitors; 76,000 tested, 2.5% active; also: % is scaled to controls: 0 for no effect and ±100 for the full control effect; nearly all actives have a fitted effect of over 65% in size
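Purified 10nM P. pyralis luciferase with 10uM D-luciferin and 10uM ATP in 50mM Tris acetate pH 7.5, 10mM Mg acetate, 0.01% Tween-20, 0.05% BSA. qHTS titration; luminescence read by CCD imager.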
3T3 cytotox = kills NIH 3T3 cells. NIH 3T3 viability, CellTiter-Glo ATP luminescence, 48-72 h. AID 1345082. Potency, µM (titrated, usually from 96.7 µM), for the others: at the highest dose activity change, negative = cytotoxicity, hits mostly inhibitors. 94,000 tested, 4.3% active; also: % is scaled to controls: 0 for no effect and ±100 for the full control effect; nearly all actives have a fitted effect of over 55% in size
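Cells were seeded at 400 per well, treated with pin-transferred compound, and kept 48 or 72 hr at 37 °C before CellTiter-Glo addition and luminescence imaging of cellular ATP.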
HEK293 tox = cytotoxic compounds in HEK 293 cells. HEK 293 viability, ATP luminescence (CellTiter-Glo), 48-72 h. Potency, µM (top dose mostly 115 µM), for the others: top-dose activity change, negative = cytotoxicity, hits mostly inhibitors. 94,000 tested, 6.6% active. AID 1345083; also: % is scaled to controls: 0 for no effect and ±100 for the full control effect; nearly all actives have a fitted effect of over 60% in size
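Viability of HEK 293 cells, plated at 250 cells/well, was judged by cellular ATP after compound treatment for 48 or 72 hr. Luminescence was imaged 10 min after CellTiter-Glo addition at room temperature.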
hNpr1 antagonist = antagonists of human natriuretic peptide receptor Npr1; 76,000 tested, 1.6% active; P16066; HEK293 hNpr1 GloSensor cGMP, ANP-stimulated luminescence; Potency, µM (doses to about 46.3 µM), without a hit: at the highest dose activity change, negative = inhibition, most hits filed as inhibitors; calls by dose curve; also: % is scaled to controls: 0 for no effect and ±100 for the full control effect; nearly all actives have a fitted effect of over 60% in size
Target sequence (P16066 whole entry, looked up): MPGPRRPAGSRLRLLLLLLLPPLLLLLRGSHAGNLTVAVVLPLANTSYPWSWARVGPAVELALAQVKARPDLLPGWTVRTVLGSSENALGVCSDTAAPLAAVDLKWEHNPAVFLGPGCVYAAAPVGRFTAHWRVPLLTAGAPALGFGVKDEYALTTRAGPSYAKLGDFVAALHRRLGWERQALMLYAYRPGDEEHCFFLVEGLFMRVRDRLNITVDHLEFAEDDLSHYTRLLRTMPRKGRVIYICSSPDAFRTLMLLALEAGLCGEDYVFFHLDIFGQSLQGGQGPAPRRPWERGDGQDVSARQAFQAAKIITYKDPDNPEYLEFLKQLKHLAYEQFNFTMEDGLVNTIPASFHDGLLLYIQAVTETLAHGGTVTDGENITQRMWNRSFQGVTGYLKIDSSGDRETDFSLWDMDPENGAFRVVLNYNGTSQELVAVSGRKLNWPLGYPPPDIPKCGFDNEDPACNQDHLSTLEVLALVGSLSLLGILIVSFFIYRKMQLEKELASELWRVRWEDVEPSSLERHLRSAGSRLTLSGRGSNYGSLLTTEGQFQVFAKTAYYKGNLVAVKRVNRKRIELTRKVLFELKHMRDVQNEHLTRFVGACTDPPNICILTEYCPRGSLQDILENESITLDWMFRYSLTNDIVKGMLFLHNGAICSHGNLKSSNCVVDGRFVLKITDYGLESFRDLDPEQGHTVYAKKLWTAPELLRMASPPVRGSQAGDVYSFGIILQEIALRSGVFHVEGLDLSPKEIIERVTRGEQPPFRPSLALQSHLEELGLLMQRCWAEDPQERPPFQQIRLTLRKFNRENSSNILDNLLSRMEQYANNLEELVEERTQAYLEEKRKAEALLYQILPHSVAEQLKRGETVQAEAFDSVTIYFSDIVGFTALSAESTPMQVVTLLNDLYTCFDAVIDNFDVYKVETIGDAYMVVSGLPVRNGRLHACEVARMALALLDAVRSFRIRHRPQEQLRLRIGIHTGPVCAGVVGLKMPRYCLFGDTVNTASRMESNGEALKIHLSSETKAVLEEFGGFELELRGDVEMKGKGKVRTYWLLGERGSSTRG
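HEK293 cells stably expressing human Npr1 and cGMP GloSensor pGS-40F, loaded 2 h with 2% GloSensor reagent, given compound 30 min at room temperature. Luminescence read before and 20 min after 0.1 nM hNppA.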
FLuc SDR no ATP = firefly luciferase binding stabilization, ATP absent; shares compounds with FLuc inh-1; Purified FLuc-C-HiBiT, Nano-Glo HiBiT luminescence, no ATP; Potency, µM (doses to about 32.7 µM), without a hit: at the top dose activation (signal gain), most hits filed as activators; 1,300 tested, 7.8% active; also: nearly all actives have a fitted effect of over 55% in size
FLuc SDR ATP = firefly luciferase binding stabilization, ATP added | Potency, µM (top dose mostly 32.7 µM), for inactives: top-dose activation (gain of signal), actives largely listed as activators | shares compounds with FLuc inh-1 | 1,300 tested, 8.7% active | AID 1963319 | purified FLuc-C-HiBiT + ATP, HiBiT complementation luminescence;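 also: signal reports ligand binding via conformational change of the enzyme rather than luciferase catalysis; % of control where 0% means no effect; nearly all actives have a fitted effect of over 55% in size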
FLuc inh-2 = inhibitors of firefly luciferase enzymatic activity | shares compounds with FLuc inh-1 | purified FLuc-C-HiBiT enzyme, luciferin luminescence | 1,300 tested, 42% active | AID 1963320 | Potency, µM (doses to about 32.7 µM), without a hit: at the highest dose activity change, negative = inhibition, most hits filed as inhibitors; also: % is scaled to controls: 0 for no effect and ±100 for the full control effect; nearly all actives have a fitted effect of over 70% in size
The depositor's hits bear a star; i = inactive; ? = inconclusive; / = not tested or not shown; [ ] = dose if it differs, or a comment. Unless noted, calls follow the shape of the dose curve; as a rule, active = well fitted curve in the direction sought with a large enough effect; inconclusive = small, poorly fitted or top-dose-only effect, or another doubt; inactive = no such curve, though single readings can be large; an effect the other way counts as inactive or inconclusive. Potency is read from the fitted curve at half-maximal effect.

SMILES	SNCA expr inh	HEK293 viab	FLuc inh-1	3T3 cytotox	HEK293 tox	hNpr1 antagonist	FLuc SDR no ATP	FLuc SDR ATP	FLuc inh-2
O=C(Nc1cccc(F)c1)Nc1ccc2n(c1=O)C[C@H]1C[C@@H]2CN(C(=O)c2ccc(F)cc2)C1	75%	-22%	10µM*	?	40µM*	-22%	14%	10%	?
Cc1ccc(C2=CC(c3ccccc3C)n3c(nc4ccccc43)N2)cc1 (stereo not given)	?	45%	/	/	/	/	?	?	4.4µM*
O=C([C@H]1CCCN1C(=O)Nc1ccc(Cl)cc1)N1CCCC(c2nc3ccncc3[nH]2)C1 (stereo not given in full)	-1%	-23%	/	-17%	-20%	/	/	/	/
O=C(O)CCSc1nnc(-c2ccc(Cl)cc2Cl)o1	?	15%	/	/	/	/	?	0.7µM*	0.5µM*
Cc1cc(C)cc(Nc2nc(-c3ccccc3F)no2)c1	77%	-1%	1.6µM*	45µM*	40µM*	?	16%	14%	6.2µM*
Cc1nc(-c2ccc(Cl)cc2)n(Cc2ccc(F)cc2)c(=O)c1CCO	7%	3%	i	?	20µM*	-6%	/	/	/
COc1ccc(-c2[nH]nc3ncc(-c4ccc(F)cc4OC)nc23)c(C)c1	-7%[87.6 µM]	0%[87.6 µM]	i	?	?	-15%[70.6 µM]	/	/	/
Cc1cc(C)cc(NC(=O)C2CCN(C(=O)c3ncn4c3COC(c3ccc(F)cc3)C4)CC2)c1 (stereo not given)	3%	-3%	?	1%	5%	-3%	/	/	/
O=C(NS(=O)(=O)c1ccc(Br)s1)c1ccc(Cl)cc1Cl	/	26%	/	/	/	/	/	/	/
CNC(=O)c1cc(C2CC2)nc2onc(C3CCCN3C(=O)C3CCCC3)c12 (stereo not given)	/	/	/	?	i	/	/	/	/
COc1cccc(-c2cccc(C(=O)N3CCN(C(=O)Cc4cccc(Cl)c4)CC3)c2)c1	8%	-1%[12.5 µM]	/	?	?	/	/	/	/
Cc1cccc(NC(=O)Nc2ccc(C)c(C)c2)n1	117%	-8%	/	/	/	/	/	/	/
Cc1ccc(C(=O)N2CCCC3(CNc4ncccc4[S+](=O)([O-])N3)C2)cc1 (stereo not given)	/	/	/	-15%	-21%	/	/	/	/
CN1Cc2ccc(C(=O)NCCOc3ccccc3)cc2OCC1=O	/	/	/	/	/	/	19%[49.3 µM]	?	?
COCC(=O)N1CCCC1C(=O)N1CCC2(CC1)CC(=O)Nc1ccccc1O2 (stereo not given)	16%	-10%	/	-5%	-12%	/	/	/	/
C=CCCC(=O)N1[C@@H](c2ccccc2)[C@@H](C(=O)OCC)C[C@]12CCCCNC2=O	/	/	/	?	3%	/	/	/	/
COCCNC(=O)CCc1nc(C2CCCN2C(=O)c2ccccc2)no1 (stereo not given)	?	-2%	/	-12%	0%	/	/	/	/
Cc1csc(NC(=O)c2ccc3c(c2)OCC(=O)N(C)C3)n1	-23%[87.6 µM]	6%[87.6 µM]	5µM*	?	-16%[172 µM]	/	24%[49.3 µM]	?	?
O=C(Cc1ccc(F)cc1)NCCNC(=O)c1ccc(-c2cccc(C(F)(F)F)c2)cc1	/	/	/	-19%	?	/	/	/	/
O=C(C1CCCN1C(=O)c1ccc(C(F)(F)F)cc1)N1CCC(c2nc3ncccc3[nH]2)CC1 (stereo not given)	-1%	1%	/	-13%	i	/	/	/	/
COc1ccc(CN2C[C@@H]3OCC(=O)N(c4ccccc4)[C@@H]3C2)cc1	15%[87.6 µM]	-1%[87.6 µM]	i	?	?	?	/	/	/
O=C(c1nc2c(o1)CCN(Cc1ccc3c(c1)CCO3)CC2)N1CCOCC1	7%[87.6 µM]	1%[87.6 µM]	i	-28%[138 µM]	?	-1%[70.6 µM]	/	/	/
COc1cccc(CNC(=O)c2cc(-c3cccs3)c3cccn3n2)c1	-14%	0%	/	?	?	/	/	/	/
CC1CCCN(C(=O)c2cc3ccc4cccnc4c3[nH]2)C1 (stereo not given)	2.2µM*	?	/	/	/	/	3.9µM*	2.5µM*	0.56µM*
CCn1ncc(NC(=O)Cn2ncc3cc(-c4ccc(N(C)C)cc4)ccc32)n1	-5%	-4%	0.25µM*	?	?	?	?	?	0.79µM*
SMILES	SNCA expr inh	HEK293 viab	FLuc inh-1	3T3 cytotox	HEK293 tox	hNpr1 antagonist	FLuc SDR no ATP	FLuc SDR ATP	FLuc inh-2
COc1ccc(CCNc2nc3ccccc3c3nc(-c4cccc(C)c4)nn23)cc1OC	66%	2%	/	/	/	/	15%	12%	?
O=C(CC1=C2CCCCC2N(Cc2ccccc2)C1=O)NCCN1CCCC1 (stereo not given)	20%	-17%	/	2%	i	/	/	/	/
Cc1ccc(-c2nc(C(=O)N3CCN(c4ccccc4)CC3)no2)cc1	23%	3%	13µM*	?	?	-2%	26%	13%	?
CN1CCC(C(=O)N2CCC3(CC2)OC(=O)N(Cc2ccccc2F)C3(C)c2ccccc2)CC1 (stereo not given)	-7%	1%	i	?	?	-8%	/	/	/
Cc1cccc(-n2ncc3c(N4CCCCCC4)ncnc32)c1	?	5%	/	/	/	/	5µM*	?	0.88µM*
COc1ccc(NC(=O)Nc2ccc(C)n(CC(=O)NCC(C)C)c2=O)cc1	12%	2%	1.6µM*	-17%	-29%	-15%	7.9µM*	?	3.5µM*
CC1CCCN(c2ncnc3c2cnn3-c2ccc(Cl)cc2)C1 (stereo not given)	/	/	/	/	/	/	2.8µM*	0.25µM*	0.12µM*
C[S+](=O)([O-])CCn1ncc2cc(OCc3cccc(-c4cccc(O)c4)c3)ccc21	15%[87.6 µM]	-29%[87.6 µM]	4µM*	?	71µM*	?	25%[49.3 µM]	15%[49.3 µM]	?
COc1ccc(-c2cc(N3CCC(NC(=O)c4cc(OC)c(OC)c(OC)c4)C3)n[nH]2)cc1 (stereo not given)	?	-6%	i	-19%	?	0%	/	/	/
Cc1ccc2sc(-c3ccc(N)cc3)nc2c1	?	-5%	/	/	/	/	3.1µM*	?	0.28µM*
O=C(c1ccc2oc(-c3cccc(F)c3)nc2c1)N1CCCCC1CCO (stereo not given)	-18%	4%	14µM*	?	?	-21%	18%	16%	?
Cc1ccc(-c2nnc(SCc3ccccc3C#N)o2)cc1	-20%	1%	/	/	/	/	17%	?	2.2µM*
O=C(NCc1ccc(F)cc1F)c1ccc2nnc(C3CCOCC3)n2c1	/	/	/	-22%[138 µM]	2%[172 µM]	/	/	/	/
